Whole data set: some 5,800 sequences, median “enrichment r” near 0.68, cut for the highest 2% near 11. Only a selection was taken, and the highest values are over-represented in it overall.
T1: UNK ZnF1-6 (called full-length) (human, UniProt Q9C0B0 30-357)
T1 sequence: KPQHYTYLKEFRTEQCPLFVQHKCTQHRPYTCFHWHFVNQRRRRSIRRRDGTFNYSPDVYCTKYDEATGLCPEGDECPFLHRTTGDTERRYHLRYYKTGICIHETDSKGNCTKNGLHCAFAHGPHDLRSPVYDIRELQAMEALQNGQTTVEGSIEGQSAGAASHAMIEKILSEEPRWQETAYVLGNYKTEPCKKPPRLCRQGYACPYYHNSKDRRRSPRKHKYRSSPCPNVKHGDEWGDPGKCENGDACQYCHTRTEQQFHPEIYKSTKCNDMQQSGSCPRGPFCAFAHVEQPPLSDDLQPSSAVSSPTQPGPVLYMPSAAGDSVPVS

B1: chr16:785952:786377:-|CDS|ENSG00000007376|control|control|control (ssRNA)
RNA: GGGAGUUCUACAGUCCGACGAUCCAGUCGCUGGACCAGCUCGUGCAGGCCUUACGGGCCACCCCCGACCCUGACCCCGAGGAUAGGGGCCCCAGGCCAGGCAGCCCCUCCGCACUCCUGCCUGGGCCCGGCCGGCCUCCUCCACAACAGAGGAUUGAGCAUCA
B2: chr1:162783069:162783171:+|3pUTR|ENSG00000162733|unk|FALSE|unique (ssRNA)
RNA: GGGAGUUCUACAGUCCGACGAUCUGAAAGUAGUUCAAAUUUGAAUUAGAAGAAUGAAGCUAGGACUUAUUUGGAAAAGGAGAUAGAAAAAAAAUGAUCAGAAACUGUGGGGCCUUAUUACCUUUGCAGUAAGUUAUCUUCUUCCAACAGAGGAUUGAGCAUCA
B3: chr15:64957256:64957357:+|3pUTR|ENSG00000166839|msi1|FALSE|unique (ssRNA)
RNA: GGGAGUUCUACAGUCCGACGAUCGCUGGAAAAUUGAAACAUAAUUUCACAAUUAUUCCUUUUUCCACCUUAAAUAAUAAGAGUAGAAUACUUUCUGUGUUUUUAUCUUAUACACAUGAAUAAAUGCUAUGGCUUAUCACAGUUCAACAGAGGAUUGAGCAUCA
B4: ENSG00000114744:stop:overlap|stop_codon|ENSG00000114744|stop_codon|NA|stop_codon (ssRNA)
RNA: GGGAGUUCUACAGUCCGACGAUCAACAAGCAUUGGAAGAGAUGAAGACAAAUCACUGUAGGAGAGUUGUUCGCAACAUCAAGUAGUACCAGUUUUAAGGUUUUAAUUCAUUUGAAUCACUUAUGAAUUGAUGAUAUACAGCAACAACAGAGGAUUGAGCAUCA
B5: ENSG00000066855:stop:overlap|stop_codon|ENSG00000066855|stop_codon|NA|stop_codon (ssRNA)
RNA: GGGAGUUCUACAGUCCGACGAUCGAGUGUUGUCCCUUCCAGCUGGCUUUAUUCAGCCCCACGUGUCCAAGCAUUGUCUGGGAUAGCCUUGUAUUGGAAAACCUGGCCCAUUCUGUAAAUAAAGGCUCCACUAGAAAAGACUCGCAACAGAGGAUUGAGCAUCA
B6: chr1:184691659:184691688:-|3pUTR|ENSG00000116406|msi1_unk|FALSE|overlapping (ssRNA)
RNA: GGGAGUUCUACAGUCCGACGAUCCUCCAACGUUGUAAUUACAACUCUACAUUCAUUUACUUACUUGACAUACUGCCACAAAGUAGUUUUUGAGUUCAUUAAAAAUUCCAAAGGCAUUAGUUGUUUUUUUUUUUUUUAGUGUUUCAACAGAGGAUUGAGCAUCA
B7: chr15:93027272:93027374:+|3pUTR|ENSG00000173575|unk|total|mutant (ssRNA)
RNA: GGGAGUUCUACAGUCCGACGAUCCCAGGAAUCUGUGAGGAUGGUAUUCCCUGGAGUCUGGCUUUGAAAGAUUUCAUUGUUGGCCGAAAUAACAGGUUGAGAAAGAGGGAGUCCGCAUCACCUAAAACCUGCACGUGAACAAGGCAACAGAGGAUUGAGCAUCA
B8: ENSG00000141127:stop:overlap|stop_codon|ENSG00000141127|stop_codon|NA|stop_codon (ssRNA)
RNA: GGGAGUUCUACAGUCCGACGAUCAUUCAUCAUGUAUGGAGCUAUCAAAGAAAAUUGCAGACUUUUUCCCCCUUUCUCUUCUCUAGGCGGCUAGGGGUGGAGAUGGGCAAAGUGCAGGUUUACCAGGAACCUAACAGAGAAACACAACAGAGGAUUGAGCAUCA
B9: chr22:31279490:31279591:+|3pUTR|ENSG00000182541|msi1|total|mutant (ssRNA)
RNA: GGGAGUUCUACAGUCCGACGAUCAGCAGCUUGGGCUGGGAAGAGGUGGUGGCAGAGUCUCAAAGCUGAGAUGCUGAGAGAGACCGCUCCCUGAGCUGGGCCAUCUGACUUCUACCUCCCAUGUUUGCUCUCCCAACUCAUCCGCAACAGAGGAUUGAGCAUCA
B10: chr5:43295829:43295944:-|CDS|ENSG00000112972|unk|total|mutant (ssRNA)
RNA: GGGAGUUCUACAGUCCGACGAUCAAUAUCCCCGCUUUAUUCUAAAGUCAAACUUUAAAAUUUCAUGGCUUAUAUGAAUUUCACCGUUUCCUUGGACUUCUCUUUCAGAGGGAAAUGAUAAAGAUUUUACCUUGAAUGAUUUUGCAACAGAGGAUUGAGCAUCA
B11: chr12:76028505:76028606:-|3pUTR|ENSG00000139289|msi1|total|mutant (ssRNA)
RNA: GGGAGUUCUACAGUCCGACGAUCAAGUCUUGGUCAGUAUUUUUCCAGCAUUUAAAUUGAAACGGUCAGUAUCCGACCACUGCCCGGUUAUGCCGUCAAGAAAUAAAAACCGAAUUACAUGCUACAGAUGUCUUUAUUCUCCUUCAACAGAGGAUUGAGCAUCA
B12: ENSG00000198589:be:win_5851|CDS|ENSG00000198589|bound_else_gene|NA|bound_elsewhere_windowed (ssRNA)
RNA: GGGAGUUCUACAGUCCGACGAUCACUCAACUAAUCCAGAAAAUUAUCAACAUUCUCACAGACAAGCAUGGAGCCUGGGGAAAUUCUGCAGUGAGUCGUCCUCUUGAGUUCUGGCGCCUUGACUACUGGGAAGAUGACUUGCGGCAACAGAGGAUUGAGCAUCA
B13: chr19:14961309:14961997:-|three_prime_utr|ENSG00000105143|control|control|control (ssRNA)
RNA: GGGAGUUCUACAGUCCGACGAUCGAUUCACUUACCCACUCACCAACUCAUUCAUUCAUGUCUUUCUGGGAUGAUUUCAUCACUAGUUGACUUCCUUGUUCAUCUGUUCAUUCAUUCAUUCUUCUAUGCAUUGGUUAGUUCAUGCAACAGAGGAUUGAGCAUCA
B14: chr15:60347444:60347559:-|3pUTR|ENSG00000182718|msi1_unk|total|mutant (ssRNA)
RNA: GGGAGUUCUACAGUCCGACGAUCUAACAGUCCCCGUGGCCAUCCCUGUGAGGGUGACGUCCGCAUUACCCCCAACCUCAUUUCCGUUGCCUAAGCAUUGCCUGGCCUUCCUGUCCCGUCUCUCCUGUAAGCCAAAGAAAUGAACAACAGAGGAUUGAGCAUCA

Molecular target: T1, UNK ZnF1-6 (called full-length)
Assay: nsRBNS (natural sequence RNA bind-n-seq); RBNS binding buffer (assumed for nsRBNS): 25 mM Tris pH 7.5, 150 mM KCl, 3 mM MgCl2, 0.01% Triton X-100, 500 ug/ml BSA, 20 U/ml SUPERase-In, 4 C; UNK is unkempt and MSI1 is Musashi-1; names of the RNAs are library labels; protein concentration not given here; high values mean tight binding

Binder	binding signal [enrichment R]
B1	0.526
B2	1.05
B3	0.535
B4	2.3
B5	0.862
B6	8.44
B7	0.486
B8	0.392
B9	0.701
B10	0.421
B11	0.271
B12	0.85
B13	0.569
B14	0.662

Reference: paper PMC12136788
